Screening data deposited in PubChem by several laboratories.
C2C12 statin: suppressors of statin myotoxicity in C2C12 myotubes, primary screen, cell-based, single point, plate reader | C2C12 myotubes + simvastatin, ATP luminescence, 48 h; scaled: DMSO 0, geranylgeraniol control 100 | rescue of ATP level, % at 7.49 µM | actives 0.78% (n = 330,000) | AID 602340, 2012;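 active = mean ATP rescue above about 67%, or every replicate alone reaching that limit, limit read from the data, passing the limit was not always enough; inconclusive = no clear call, values can overlap the other calls; inactive = mean under the limit and some replicate under it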;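 also: myotubes were challenged with 10 µM simvastatin during compound exposure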
GAA850 FXN act: FXN promoter activators, primary screen, cell-based, luciferase luminescence, HEK293 lucGAA850; actives 0.56% (n = 360,000); AID 540364, 2011; HEK293 lucGAA850 FXN promoter luciferase reporter, 24 h; percent of 10 µM SAHA response; activation, % at 6 µM;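 active = activation above the average of all compounds screened plus 3 SD, cutoff fixed separately per campaign, cut at about 7.5% in these data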;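 also: 0% = DMSO wells and 100% = 10 µM SAHA wells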
esBAF inh: Bmi1 luciferase reporter increase in mESCs, primary screen, esBAF inhibitor project, mouse ES cells, Bmi1 luciferase knock-in, single point; AID 602393, 2012; reporter increase, % at 12.5 µM; actives 2% (n = 350,000); 24 h; 100% = twice the neutral-well signal; in the data active = activation above about 40%; inconclusive = no clear call, values can overlap the other calls;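 also: 0% = median of the plate's neutral control wells and 100% = double that signal; a rise in the Bmi1 reporter signal indicates esBAF inhibition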
Wnt bcat act: Wnt/beta-catenin pathway activators, primary screen, cell-based, plate reader, single point; Wnt/beta-catenin reporter cell assay, activator; activation, % at 9.35 µM; actives 1.2% (n = 300,000); AID 743398, 2014; in the data active = activation above about 30%, passing the limit was not always enough; inconclusive = no clear call, values can overlap the other calls;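 also: 0% = neutral control wells and 100% = positive control wells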
MITF TRPM1 HTS: activators of MITF-driven TRPM1 promoter reporter, primary screen, cell-based, SK-MEL-5, luciferase, single point | SK-MEL-5 TRPM1-promoter luciferase, 24 h; % of positive control, neutral wells = 0 | activation, % at 12.5 µM | actives 0.75% (n = 300,000) | AID 588334, 2011;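 active = mean activation of at least 80% with every replicate also reaching 80%; inconclusive = mean reaches 80% but some replicate falls short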;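 also: 0% = neutral control wells and 100% = parthenolide positive control wells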
Active calls of the source: *; ? = inconclusive; . = not tested or not shown. Most compounds without a hit are left out; they make up all but 3.3% or so of the library.

SMILES	C2C12 statin	GAA850 FXN act	esBAF inh	Wnt bcat act	MITF TRPM1 HTS
O=C(Nc1ncccc1O)c1ccc2c(c1)OCO2	1	5	3	54*	43
CCOC(=O)c1cc(-c2ccccc2C)nn1Cc1cc(C)no1	11	4	46*	15	71
COc1ccc(C(=O)NC2=NCCS2)cc1	-5	5	18	36*	63
O=C(C1CC12CCCC2)N1CCC(CO)(Cc2ccccc2Cl)CC1 (stereo not given)	.	0	.	56*	5
COc1cccc(-c2ccc3n(c2=O)C[C@H]2[C@H](CO)[C@@H](C(=O)N(C)C)N(C(=O)C4CCC4)[C@@H]32)c1	24	.	-7	.	.
COc1cc(C(=O)Nc2ccc(S(=O)(=O)N(C)c3ccccc3)cc2)cc(OC)c1OC	.	-1	.	1	-19
COc1ccc(C(=O)NCCn2cc(SCC(=O)NCC3CCCO3)c3ccccc32)cc1 (stereo not given)	.	1	.	3	0
CCOC(=O)c1cc2ccc(OC)c(OC)c2c(=O)s1	116*	1	23	.	17
COc1cc2nc(N(C)C)nc(N)c2cc1OC	78*	-4	-9	-5	0
CC(=O)Nc1ccc2c(c1)C(=O)N(C)[C@H]1CC[C@@H](CC(=O)NCc3ccccc3Cl)O[C@H]1CO2	-9	.	7	.	.
O=C(NNS(=O)(=O)c1ccccc1)C1CCN(S(=O)(=O)c2ccccc2)CC1	-1	-2	2	42*	12
O=C(C/C=N/OCc1c(Cl)cccc1Cl)c1cnc(-c2ccccc2)s1	108*	0	12	.	10
Brc1cccc2sc(N3CCN(c4ccccc4)CC3)nc12	.	4	.	3	2
c1ccc2c(c1)oc1c(N3CCOCC3)ncnc12	.	1	.	.	6
Cc1cccc(-c2nnc3n2N=C(c2ccccc2Br)CS3)c1	103*	3	-14	.	4
Cc1cccc(C(=O)Nc2nnc(SCC(=O)Nc3ccc4c(c3)oc3ccccc34)s2)c1	.	0	.	-2	14
C[C@H](NC(=O)C[C@H]1CC[C@H](NC(=O)CN2CCOCC2)[C@@H](CO)O1)c1ccccc1	3	.	-2	.	.
O=C(/C=C/c1cccs1)Nc1ccncc1	.	3	.	7	42
Cc1c(Cl)cccc1NC(=O)c1cc(-c2ccccc2O)n[nH]1	.	2	49*	10	74
COc1ccc(Nc2ncnc3c2cnn3-c2cccc(C)c2)cc1OC	-12	0	16	-3	.
CC(=O)c1cccc(NC(=S)NC(=O)c2cccc(C)c2)c1	.	5	.	29	109*
O=C(Nc1ccccc1)C1=C(N2CCOCC2)/C(=C/c2cccnc2)CC1	0	-2	42*	1	40
Oc1ccc(Br)cc1-c1cc(-c2ccccc2Cl)[nH]n1	.	5	.	24	3
COc1ccc(-n2nc([N+](=O)[O-])c(=NCc3cccnc3)n2O)cc1	6	0	-6	7	-1
CCCN1[C@@H]2c3ccc(-c4ccccc4OC)c(=O)n3C[C@@H]2[C@@H](CO)[C@@H]1C(=O)Nc1nccs1	13	.	5	.	.
SMILES	C2C12 statin	GAA850 FXN act	esBAF inh	Wnt bcat act	MITF TRPM1 HTS
O=C1NC2(CCCCC2)C(=O)N1c1ccc(Cl)cc1	-27	3	1	5	.
C[C@@H]1CN([C@H](C)CO)C(=O)Cc2cc(NS(=O)(=O)c3ccc(Cl)cc3)ccc2O[C@H]1CN(C)Cc1ccccc1	96*	.	5	.	.
CCOC(=O)c1n[nH]c2ccccc12	1	0	10	.	4
CC(=O)Nc1ccc(NC(=S)NC(=O)/C=C/c2ccco2)cc1	4	1	-2	3	.
CCS(=O)(=O)Nc1ccc2c(c1)C(=O)N(C)C[C@H](OC)[C@H](C)CN(C(=O)C1CC1)[C@H](C)CO2	0	.	0	.	.
C[C@H](CO)N1C[C@H](C)[C@H](CN(C)S(=O)(=O)c2ccccc2)OCc2cn(nn2)CCCC1=O	11	.	-2	.	.
COc1ccc(NC(=O)N2C[C@@H]3[C@H](c4ccccc42)[C@H](CO)N3Cc2ccccn2)cc1	-27	.	14	.	.
C/C=C/c1ccc([C@@H]2[C@@H](CO)N(C(C)=O)[C@@H]2CNC(=O)CC2CC2)cc1	4	.	-1	.	.
COCCCNC(=O)CSc1ccsc1[N+](=O)[O-]	.	2	.	-1	5
C[C@@H]1CN([C@@H](C)CO)C(=O)c2cc(NC(=O)c3ccccc3)ccc2O[C@@H](C)CCCCO[C@H]1CN(C)Cc1ccc(C(F)(F)F)cc1	.	.	-1	.	.
O=S(=O)(c1cccs1)N1CCN(Cc2nc3ccccc3s2)CC1	21	4	-4	36*	.
COC(=O)c1cc(S(=O)(=O)NCC(C)c2ccccc2)c[nH]1 (stereo not given)	-4	-3	4	-3	.
CCCC#Cc1cnc2c(c1)C(=O)N([C@@H](C)CO)C[C@H](C)[C@H](CN(C)C(=O)CN1CCOCC1)O2	-8	.	3	.	.
COc1ccc(-c2cc(-c3ccccc3)c(C#N)c(S(C)=O)n2)cc1 (stereo not given)	9	-10	-1	-26	-68
c1ccc(-c2cn(CC3CCCCC3)nn2)cc1	5	3	65*	32*	45
CC(C)C(=O)Nc1ccc(-c2nnc(-c3ccccc3)o2)cc1	-61	4	-7	?	?
Cc1ccc(-c2nn(-c3ccccc3)cc2/C=N/O)cc1	1	0	14	3	92*
C[C@H](CO)N1C[C@H](C)[C@H](CN(C)S(C)(=O)=O)Oc2ccc(NS(=O)(=O)c3cn(C)cn3)cc2C1=O	42	.	0	.	.
O=C(O)c1ccc(/C=N/N2CCN(c3ccccc3)CC2)cc1	0	4	42*	6	35
O=C(NCCc1ccccc1)c1ccc(Cl)cc1[N+](=O)[O-]	3	5	62*	8	57
CCN(CC)c1ccc(/C=N/NC(=O)OC)c(O)c1	-46	3	27	-1	.
O=C(NCc1ccccc1)C1=C[C@@H](c2ccc3c(c2)OCO3)C[C@@H](OCCCCO)O1	6	0	3	-2	-5
Nc1cc(Cl)ccc1C(=O)OCC(=O)NCc1cccs1	-3	2	53*	12	26
O=C(Nc1ccc2c(c1)Cc1ccccc1-2)c1ccco1	-6	3	7	48*	151*
O=S(=O)(NCc1ccco1)c1ccc(S(=O)(=O)N2CCCCC2)cc1	118*	-2	-3	-2	5
CC(C)NC(=O)N[C@H]1CC[C@H](CCN)O[C@H]1CO	0	.	0	.	.
C[C@H](NC(=O)[C@@H]1[C@@H](CO)[C@@H]2Cn3c(ccc(-c4ccccc4F)c3=O)[C@H]1N2C)c1ccccc1	5	.	2	.	.
